High-throughput results: PubChem BioAssay, several laboratories
This is a sample that favours compounds with a hit; in the whole collection about 6.2% have one here.
SUMO Mot1 rescue: inhibitors of SUMOylation pathway: yeast Mot1-301 growth rescue; S. cerevisiae Mot1-301 growth rescue, ATP luminescence, 38.5C; percent above DMSO median, 100 means doubled; growth rescue, % at 18.8 µM; hit rate 1% among 320,000; AID 2716;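 active = every valid replicate shows activation above 250% relative to neutral control wells; inactive = the rest, any valid replicate at or below 250%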;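 note: OY570 slx delta 5 strain wells were the positive control but not used for scaling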
H9c2 protect: protects H9c2 cardiomyocytes from peroxide injury; H2O2 injury protection, ATPLite, 2 h; protection from H2O2 cell death, % at 20 µM; hit rate 0.63% among 360,000; AID 588492;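 active = compounds giving at least 50% protection of heart cells from peroxide-induced death in the single-dose screen, raw or plate-pattern-corrected value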;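 note: 0% = DMSO wells with peroxide and 100% = DMSO wells without peroxide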
GRIN3A LBD mod: NR3A (human) ligand-binding domain modulation; NR3A LBD differential scanning fluorimetry, Tm shift; 0% = protein alone, 100% = glycine-bound protein; Tm shift relative to glycine control, % at 25 µM; hit rate 2.5% among 340,000;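 active = melting temperature shift of at least 10% of the positive control shift, at one fixed dose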
AI-2 QS modul: modulates the Vibrio harveyi AI-2 quorum sensing system; Vibrio harveyi JMH597 AI-2 luminescence/OD600 ratio, 9 h; stronger effect = lower value; strain lacks LuxN and CqsS sensors; 0 = neutral-control median; activity change, % at 7.5 µM; hit rate 0.4% among 300,000; in the data active = activity change below about -75%, passing the limit was not always enough; inconclusive = no clear call, values can overlap the other calls;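 note: luminescence divided by OD600 gain over 9 h not by final OD600 alone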
NTR1 agonist: NTR1 (human) agonism. P30989. NTR1-U2OS beta-arrestin-GFP spot imaging, agonist mode. activation, % at 20 µM. hit rate 0.17% among 330,000. AID 493036;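 active = activation at or above 40% of the spot to cytoplasm intensity ratio, with at least 20 cells analyzed; inconclusive = wells under 20 cells, flagged as cytotoxic or low count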;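 note: 0% = DMSO without peptide and 100% = 100 nM NTR1 peptide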
Target sequence (P30989 whole entry, looked up): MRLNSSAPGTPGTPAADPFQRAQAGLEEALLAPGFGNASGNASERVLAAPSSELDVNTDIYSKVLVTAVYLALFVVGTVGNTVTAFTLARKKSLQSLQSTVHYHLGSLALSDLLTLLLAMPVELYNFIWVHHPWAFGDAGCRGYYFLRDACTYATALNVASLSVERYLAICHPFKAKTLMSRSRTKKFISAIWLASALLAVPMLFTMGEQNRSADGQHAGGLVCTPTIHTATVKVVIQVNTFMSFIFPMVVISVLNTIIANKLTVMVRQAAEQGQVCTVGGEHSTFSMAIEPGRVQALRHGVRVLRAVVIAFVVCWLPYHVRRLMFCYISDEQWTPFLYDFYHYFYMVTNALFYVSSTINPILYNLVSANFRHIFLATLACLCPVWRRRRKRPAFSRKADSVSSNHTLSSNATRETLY
AHR activator: activators of human aryl hydrocarbon receptor; P35869; AHR-responsive luciferase reporter cells, luminescence; activation, % at 5 µM; hit rate 2.5% among 320,000; AID 2796; in the data active = activation above about 47%;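 note: 0% = vehicle wells and 100% = reference agonist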
Starred values were filed as active, the others as inactive; ? = inconclusive; · = not tested or not shown.

SMILES	SUMO Mot1 rescue	H9c2 protect	GRIN3A LBD mod	AI-2 QS modul	NTR1 agonist	AHR activator
Cn1c(CNc2ccc(O)cc2)nc2ccccc21	76	-1	6	2	1	15
CCOc1ccc(S(=O)(=O)N2CCC(C(=O)N3CCCCCC3)CC2)cc1Cl	56	-5	13*	29	3	1
O=C(Nc1ccc(C(=O)N2CCOCC2)cc1)c1cnn2c(C(F)F)cc(-c3ccccc3)nc12	102	55*	1	26	5	2
CCCCC(=O)Nc1cc(OCC)c(NC(=S)NC)cc1OCC	-5	0	0	7	3	71*
O=c1c2[nH]c3ccccc3c2nc2n1CCS2	-11	-5	1	24	-2	57*
O=C1CC(c2ccc(F)cc2)CC(O)=C1C=NCCN1CCNCC1 (stereo not given)	301*	5	3	11	-2	0
CCOc1ccc(OCCC(=O)N(CC)CC(=O)Nc2ccccc2OC)cc1	·	-5	1	·	·	·
Cc1ccc(C(=O)NNC(=S)Nc2cccc(Cl)c2Cl)cc1[N+](=O)[O-]	26	-4	18*	3	5	-1
CS(=O)(=O)c1ccc(C(=O)OCc2nnc(-c3ccc(Cl)cc3)o2)cc1[N+](=O)[O-]	11	-20	1	3	41*	3
CC1=NN(c2ccccc2)C(=O)/C1=C/c1ccc[nH]1	7	-7	17*	11	2	85*
Cc1ccc(Cc2nc(-c3ccncc3)no2)cc1	26	-6	-1	-48	0	6
CN(CC(=O)Nc1ccccc1C(F)(F)F)C(=O)CSc1nnc(-c2ccncc2)n1C	-15	5	4	·	1	2
Cc1csc(=O)n1CC(=O)Nc1ccc(Cl)cc1F	-2	-2	1	·	2	0
COc1ccccc1-c1cnc(C(O)c2cc(C)c(OC)c(C)c2)[nH]1 (stereo not given)	·	-4	·	·	·	·
COc1cccc(-c2nc(CS(=O)(=O)CC(=O)N3CCCCC3)c(C)o2)c1	-4	0	0	26	0	6
CCNc1sc(C(=O)c2cccs2)c(N)c1-c1nc2ccccc2s1	-9	-14	21*	19	12	55*
Cc1ccc(OCC(=O)NCCNC(=O)c2cnccn2)cc1C	·	-1	-5	0	17	·
O=C1c2ccccc2NC(c2ccc(-c3ccc(Br)cc3)o2)N1O (stereo not given)	-1	65*	6	?	7	-12
Cc1c(Cl)cccc1NC(=O)CSc1nc(=O)n(CCCN2CCOCC2)c2c1CCCC2	·	-2	·	·	·	·
CCc1nnc(NS(=O)(=O)c2ccc(N=Cc3c(C)[nH]n(-c4ccc(Cl)cc4)c3=O)cc2)s1	-7	-14	13*	-2	-1	10
O=C(CNC(=O)c1ccco1)OCc1ccc(Br)cc1	13	2	3	-76*	1	-1
CCCCc1nc2cc(C(=O)N(C)C3CCOCC3)ccc2o1	19	-5	-1	8	0	13
O=C(Nc1cccc(S(=O)(=O)N2CCCC2)c1)c1ccco1	21	-2	1	·	1	0
Cc1onc(-c2c(Cl)cccc2Cl)c1C(=O)NCCc1ccc(S(N)(=O)=O)cc1	9	4	-2	25	-1	-1
COc1ccc(NC(=O)Cn2nnc(C(=O)Nc3ccccc3C)c2N)cc1	·	-1	0	15	0	2
SMILES	SUMO Mot1 rescue	H9c2 protect	GRIN3A LBD mod	AI-2 QS modul	NTR1 agonist	AHR activator
c1ccc2sc(Sc3ncnc4sccc34)nc2c1	3	-7	0	18	1	49*
COc1ccc(S(=O)(=O)N2CCCC(N(C)CCc3ccccc3)C2)cc1OC (stereo not given)	5	-8	-1	21	2	3
CC(C)CN(C(=O)C1CSC2(C)CCC(=O)N12)c1c(N)n(Cc2ccccc2)c(=O)[nH]c1=O (stereo not given)	16	-1	0	7	0	-4
CCn1cc(C(=O)O)c(=O)c2cc(F)c(N/N=C/c3ccccc3[N+](=O)[O-])cc21	669*	2	-6	18	10	3
CCC(C(=O)NCCc1ccc(OC)cc1OC)n1nc(C)n2c(cc3occc32)c1=O (stereo not given)	1	0	5	-8	3	7
O=C(N/N=C/c1ccccn1)c1ccc([N+](=O)[O-])cc1	-12	3	2	33	3	6
Clc1ccc2oc(-c3ccccn3)nc2c1	-25	-16	1	22	4	61*
COc1cc(NC(=O)c2ccccc2)c(OC)cc1NC(=O)CN1CCN(c2ccccn2)CC1	-4	50*	-2	37	-1	33
CC(C)(C)c1ccc(OCC(=O)N/N=C/c2cc(Br)ccc2OC(=O)c2ccco2)cc1	-7	44	23*	14	4	1
CCOc1ccccc1NC(=O)Cn1nnc(C(=O)NCc2ccco2)c1N	0	1	1	19	0	64*
Cc1cccc(-n2cc(-c3ccccc3)[nH]c2=S)c1	103	-11	-2	-4	0	34
COc1ccc([C@H]2C[C@H](n3cc(-c4ccc(F)cc4)nn3)[C@@H](O)CN2C(=O)C2CCCCC2)cc1	·	12	·	·	·	·
O=C(C1CCC(=O)N(C2CCCC2)C1)N1CCC(Oc2cccc(F)c2)CC1 (stereo not given)	-9	-3	18*	-3	0	1
COCCNC(=O)C(=O)NCC1OCCN1S(=O)(=O)c1ccc(C)cc1 (stereo not given)	-13	0	14*	21	2	2
O=C(NC(=S)Nc1cccc([N+](=O)[O-])c1)c1ccccc1	26	1	4	·	1	2
CC(=O)Nc1cccc(-c2csc(Nc3cc(C)ccn3)n2)c1	154	-14	10*	-13	10	109*
COc1ccc(OC)c(NC(=O)Nc2c(O)ccc3ccccc23)c1	-10	0	-6	8	0	63*
O=C(O)CSc1nc(-c2ccccc2)nc2c1oc1ccccc12	-8	-1	2	32	4	18
CCCCC(=O)NCCc1ccc(OC)cc1	-18	-5	-1	1	-5	8
O=C1c2ccccc2NC(c2ccc(-c3ccc(F)cc3)o2)N1O (stereo not given)	13	3	-5	·	3	-12
O=c1c(Cl)c(N/N=C/c2ccc(Br)cc2)cnn1-c1ccccc1	-20	-15	13*	3	12	35
O=C(/C=C/c1ccc(O)c(O)c1)c1ccc(S(=O)(=O)N2CCCCCC2)cc1	3	74*	23*	27	23	-1
CCCCCc1ccc(C2=NNC(=O)CC2)cc1	4	-1	-3	-89*	2	1
COc1ccccc1Cc1c(-c2ccco2)nc2ccc(Br)cn12	·	4	·	·	·	·
Cn1cc(/C=C(\C#N)C(=O)Nc2ccccc2O)c2ccccc21	-14	-7	10	-17	11	14
O=C(/C=C/c1ccccc1)Nc1ccc(NC(=O)c2cccs2)cc1	-6	2	29*	-4	1	-2
CC(C)(C)OC(=O)C(C1NC(C(=O)O)C(C)(C)S1)N1C(=O)c2ccccc2C1=O (stereo not given)	·	2	0	·	·	·
